Screening data (PubChem)
This is a sample that favours compounds with a hit; in the whole collection about 3.7% have one here.
BoNT F protease: inhibitors of Botulinum neurotoxin F light chain protease; Multiplex microsphere protease cleavage assay, flow cytometry; inhibition, % at 10 µM; hit rate 0.22% among 360,000; AID 588497; in the data active means inhibition above about 35%, passing the limit was not always enough; inconclusive means no clear call, values can overlap the other calls; further: plate controls were buffer without enzyme for full effect and enzyme alone for no effect
Bead autofluor: flagged as autofluorescent in microsphere protease counterscreen; hit rate 3.1% among 360,000; fluorescence intensity (test concentration not listed); compound autofluorescence counterscreen, microsphere flow cytometry; active compounds read high; in the data active means fluorescence intensity above about 16000; inconclusive means no clear call, values can overlap the other calls
MazEF act: increases E. coli MazEF RNase cleavage of RNA; FAM/BHQ RNA-DNA oligo cleavage fluorescence, 5 h; activation, % at 20 µM; hit rate 0.32% among 350,000; AID 504720; in the data active means activation above about 50%
Target sequence (P0AE70 whole entry, looked up): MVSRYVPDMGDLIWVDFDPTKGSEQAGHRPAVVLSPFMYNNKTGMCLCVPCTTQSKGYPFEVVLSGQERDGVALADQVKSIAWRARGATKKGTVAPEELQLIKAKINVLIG
BoNT-A LC inh2: blocks Botulinum neurotoxin A light chain protease; multiplex microsphere protease substrate cleavage, flow cytometry; inhibition, % at 10 µM; hit rate 0.17% among 360,000; further: plate controls were buffer without enzyme for full effect and enzyme alone for no effect
Anthrax LF inh2: inhibitors of Bacillus anthracis lethal factor protease; P15917; multiplex microsphere protease cleavage assay, LF; inhibition, % at 10 µM; hit rate 0.12% among 360,000; AID 588501; further: plate controls were buffer without enzyme for full effect and enzyme alone for no effect
Starred values were filed as active, the others as inactive; ? = inconclusive; · = no result given. Unless noted, no stated cut-off is given here; in the data, active means inhibition above about 30%; inconclusive means no clear call, values can overlap the other calls; inactive means below that.

SMILES | BoNT F protease | Bead autofluor | MazEF act | BoNT-A LC inh2 | Anthrax LF inh2
CC1(C)CC(CC(=O)Nc2ccccn2)C(=O)O1 (stereo unspecified) | -1 | 23618* | -1 | -1 | 0
CCN(CC)S(=O)(=O)c1cccc(C(=O)NCCc2ccccc2)c1 | 0 | 16952* | -7 | -3 | -3
CCC(CO)NCc1ccc(OC2CCCC2)cc1 (stereo unspecified) | -10 | 23277* | 7 | -3 | -1
COc1ccc(Oc2nnnn2-c2ccccc2)cc1 | -4 | 22772* | -3 | ? | -3
Cc1cccc(-c2nnc3sc(-c4ccccc4C)nn23)c1 | -4 | 16434* | 2 | -1 | -4
CCN(CC)c1ccc(/C=c2/sc3nnc(-c4ccccc4C)n3c2=O)cc1 | 19 | 14577 | -276 | 20 | 21
CCOC(=O)CNC(=O)c1ccccc1 | 0 | 2512 | -1 | 0 | 1
COCc1cccc(-c2csc(C(C)(NC(C)=O)c3ccc(OC)cc3)n2)c1 (stereo unspecified) | -1 | 3554 | · | 0 | -6
CCN(CC)S(=O)(=O)c1ccc(NC(=O)COC(=O)CN2C(=O)c3ccccc3C2=O)cc1 | 2 | 22134* | 5 | 2 | 3
O=C(Nc1ccccc1C(F)(F)F)N1CCN(C(c2ccccc2)c2ccccc2)CC1 | -9 | 22149* | -1 | ? | 0
CCCNC(=O)C1(C)CCN(Cc2cccc(OC(=O)c3ccccc3)c2)C1 (stereo unspecified) | 3 | 3603 | · | 0 | -1
CCOCCCn1c(=N)c(C(=O)NCCN2CCOCC2)cc2c(=O)n3cccc(C)c3nc21 | -2 | 22990* | 6 | -1 | 0
Cc1nn(CC(=O)OCC(=O)c2ccc(OC(F)F)cc2)c(C)c1[N+](=O)[O-] | 7 | 3655 | -11 | 0 | 0
CCOc1ccc(C(=O)NCc2cccnc2)cc1 | -3 | 4258 | 4 | -1 | -6
CCOCCCNC(=O)c1c(C)c(C(=O)OCC)n(C)c1C | 8 | 18479* | 1 | ? | -8
COc1ccc(N=c2oc3c(OC)cccc3cc2C(=O)NCc2ccco2)c(OC)c1 | 2 | 21143* | 65* | 3 | -11
CCOC(=O)C1=C(CC)OC(N)=C(C#N)C1c1cc(OC)ccc1OC (stereo unspecified) | -8 | 21578* | 4 | ? | 0
O=C(NCCCN1CCOCC1)c1ccc(CS(=O)(=O)Cc2ccc(Cl)cc2)o1 | -6 | 20919* | 6 | -3 | -3
O=C(CSc1ccc2nnc(-c3cccc(F)c3)n2n1)NCC1CCCO1 (stereo unspecified) | 3 | 22186* | 3 | 2 | -7
O=C(Cc1ccccc1)Nc1ccc(N2CCCC2)cc1 | -198 | 3816 | -7 | 2 | -29
COc1nc(OC)nc(N2CCC(C(=O)NCc3cccs3)CC2)n1 | 3 | 21111* | 3 | ? | 0
COC(=O)C1=C(C)N(C)C(C)=C(C(=O)OC)C1c1ccccc1C | -6 | 5349 | -8 | 0 | 5
COc1cccc(-c2cc(C(=O)Nc3cccnc3Cl)no2)c1 | -1 | 5786 | -7 | 0 | 0
CC(C)(C)c1ccc(N2C(=O)Cc3c2nc(N)c(C#N)c3N)cc1 | ? | ? | -12 | ? | ?
Cc1ccc(NC(=O)CCc2ccc(S(=O)(=O)N3CCOCC3)cc2)c(C)c1 | 3 | 20854* | 10 | ? | -8
SMILES | BoNT F protease | Bead autofluor | MazEF act | BoNT-A LC inh2 | Anthrax LF inh2
NC(COCc1ccccc1)c1csc(NC(=O)Nc2cccc(C(F)(F)F)c2)n1 (stereo unspecified) | -27 | 2982 | · | 0 | -3
Cc1ccc(C(CC(=O)N2CCNCC2)c2ccccc2)c(O)c1C (stereo unspecified) | -15 | 2861 | 6 | 0 | 0
O=C1c2ccccc2C(c2nnnn2-c2ccc3c(c2)OCCO3)N1CCc1ccccc1F (stereo unspecified) | -1 | 6084 | · | 0 | 3
C[C@H](CO)N1C[C@H](C)[C@H](CN(C)C(=O)Nc2ccc(F)cc2)OCc2ccccc2-c2c(n(C)c3ccccc23)C1=O | -2 | 3272 | 2 | 0 | -7
CC(C)(C)OC(=O)N[C@@H](C(=O)OC(C)(C)C)c1ccccc1 | -2 | 2944 | 1 | 0 | -10
c1ccc(CN2CCOCCOCCOCC2)cc1 | ? | 3594 | -1 | 4 | -6
CCN(CC)C(=O)CSc1nnc(COc2ccc(OC)cc2)n1N | 6 | 3228 | 6 | -1 | -6
COC(=O)[C@H](Cc1ccccc1)NC(=O)N1CCCCC1C (stereo partly specified) | -4 | 10036 | -5 | 0 | -1
C=COCCNC(=O)C1CC(=O)N(c2ccc(C)cc2)C1 (stereo unspecified) | -7 | 24393* | 8 | -1 | -6
Cc1cc(/C=C2/C(=O)N(C)C(=S)N2C)c(C)n1C1CC1 | -11 | 2602 | 17 | 5 | -3
COc1ccc(C(=O)Nn2c(SCC(=O)N3CCC(C)CC3)nc3ccccc3c2=O)cc1 | -5 | 20975* | 10 | ? | 0
